From article PMC7819943, “Rice protein-binding microarrays: a tool to detect cis-acting elements near promoter regions in rice”
The full ranking holds about 39,000 sequences; the median of “fluorescence intensity (a.u.)” is about 4,300, and the highest 2% start at about 39,000. This is one part of a sample in which the highest values are shown more often than they occur.

Molecular target: T1, OsSMF1 (Oryza sativa, UniProt Q6ZLB0 1-436)
T1 sequence: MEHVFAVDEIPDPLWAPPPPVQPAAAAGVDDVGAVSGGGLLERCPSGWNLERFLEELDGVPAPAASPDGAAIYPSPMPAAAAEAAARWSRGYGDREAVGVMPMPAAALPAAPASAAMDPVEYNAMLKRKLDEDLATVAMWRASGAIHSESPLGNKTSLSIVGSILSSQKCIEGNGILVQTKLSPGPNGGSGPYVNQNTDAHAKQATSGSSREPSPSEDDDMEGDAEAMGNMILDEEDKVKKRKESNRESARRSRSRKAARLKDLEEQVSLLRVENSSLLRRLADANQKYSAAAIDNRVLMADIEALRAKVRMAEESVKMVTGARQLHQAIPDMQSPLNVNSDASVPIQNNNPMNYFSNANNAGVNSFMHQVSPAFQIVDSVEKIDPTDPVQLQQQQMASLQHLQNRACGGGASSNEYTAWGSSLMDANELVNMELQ
Assay: protein-binding microarray (RPBM); PBS, 2% BSA, 51.3 ng/ul salmon testes DNA, 50 uM zinc acetate, 200 nM TF, 25 C, 1 h; high values mean tight binding
Settings: protein: recombinant; tags: N-terminal polyhistidine and DsRed monomer fusion (pET32a); chain copies: 2; label: CyDye5-dUTP incorporated in the synthesized complementary strand; 3' TTTTT single-stranded linker to array surface; dsDNA, one strand shown
How it was run: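 The binding signal for each feature is its fluorescence intensity in arbitrary units. An Axon 4000B scanner was used to read a custom Agilent array that had been made double-stranded with Cy5-dUTP primer extension, blocked with 2% BSA, incubated at 25 °C for 1 h with 200 nM protein in PBS, 2% BSA, salmon testes DNA and 50 µM zinc acetate, and washed. The protein was an N-terminal polyhistidine–DsRed transcription factor fusion from E. coli BL21-CodonPlus, purified on Ni–NTA.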

Sequence | binding signal
CCAATTCACTCCACCATACTGTTGGCACCTATGATAGAACCGGAGTCACCTAGTGCAG | 3430 fluorescence intensity (a.u.)
GGGATGTCACACCGTCGAAGGCGTCCAGCTGTCAACATATCGGAGTCACCTAGTGCAG | 4720 fluorescence intensity (a.u.)
TCCCGTCTCGGCTCCTTGCGCCATCGTCGACAGGGGAGGGCGGAGTCACCTAGTGCAG | 3540 fluorescence intensity (a.u.)
GAAGTGTCCATATTGAGTCATTTGTCCATTTGCCCAGGCACGGAGTCACCTAGTGCAG | 4960 fluorescence intensity (a.u.)
CGCGGCGGCGGCGGCGCGAAGGCACGTGGCACGGCGCCGCCGGAGTCACCTAGTGCAG | 3420 fluorescence intensity (a.u.)
TGAACCTCGAAGATGCAAATATGTAGTAGTACGTAGGTCCCGGAGTCACCTAGTGCAG | 3310 fluorescence intensity (a.u.)
CCTCGGGGAGGGCGTGGCAAGCGGCACGCGTGGCGGGGAGCGGAGTCACCTAGTGCAG | 5890 fluorescence intensity (a.u.)
AAAGTCCGCTCGTGTTATTGGTAATTGAACTACTAAGCTACGGAGTCACCTAGTGCAG | 41300 fluorescence intensity (a.u.)
CCCATCTACCCACCCTCCGACACGTGGGCCCCACCCCGACCGGAGTCACCTAGTGCAG | 11000 fluorescence intensity (a.u.)
TAATTAAATTGTCATATCACTTCTTAACTTATTGGACTAACGGAGTCACCTAGTGCAG | 3220 fluorescence intensity (a.u.)
CTCTGTGCTGAAATGGTTAGGTATGTTTTCTTTCTGCTCTCGGAGTCACCTAGTGCAG | 40700 fluorescence intensity (a.u.)
GCCTGTGGCCCACGCCGTCAGTGGGAGTGGCGGTGTCGGGCGGAGTCACCTAGTGCAG | 3960 fluorescence intensity (a.u.)
CTAAAACCACATATAAGGAGTGTCCTGTAGCAAAATTTCCCGGAGTCACCTAGTGCAG | 4200 fluorescence intensity (a.u.)
ATACTATGTTAATTTGTCTGTGTCCTAATGACGCACCATACGGAGTCACCTAGTGCAG | 4820 fluorescence intensity (a.u.)
TAGATTGCTTTTCAGTGAAACTACGTGCACATATGCATGCCGGAGTCACCTAGTGCAG | 3250 fluorescence intensity (a.u.)
ATTATGTAATGCCTGTTGATGTCAGACCACTCCAAATGCTCGGAGTCACCTAGTGCAG | 3480 fluorescence intensity (a.u.)
CCATGTAAGTGCCACGTCAACGCCACGTGGATCGAAGACTCGGAGTCACCTAGTGCAG | 55500 fluorescence intensity (a.u.)
GCTAATTTGACTCGGTTTTCATCTGACGTGGCATTGACGTCGGAGTCACCTAGTGCAG | 41400 fluorescence intensity (a.u.)
CGGTGCGAGGTACTACGTCAAGGCGTACGAGGCCAGGTACCGGAGTCACCTAGTGCAG | 3140 fluorescence intensity (a.u.)
CCTTCTTAACAGTCTGTGAAGCTCTGCCATCTCACCGTCTCGGAGTCACCTAGTGCAG | 3820 fluorescence intensity (a.u.)
GTGTGGTTTTGCTGATGTGGCGCTGACGTGGCGATATTGACGGAGTCACCTAGTGCAG | 48500 fluorescence intensity (a.u.)

Sequence | binding signal
GACGGCGCGGTCGACCCACCGTCTGCCACGTCAGCTTGCCCGGAGTCACCTAGTGCAG | 50100 fluorescence intensity (a.u.)
TCGAAGAAGCCCTTTATTTCTCTTTTCGATACTCACACAACGGAGTCACCTAGTGCAG | 3260 fluorescence intensity (a.u.)
GCGCGCCGTCGTGGCGCTGGCGGCCACCACGGTGGTCACCCGGAGTCACCTAGTGCAG | 4120 fluorescence intensity (a.u.)
CTGTGCCGCTCGCTCGTTCGCTCTGTGACTGTACGTACATCGGAGTCACCTAGTGCAG | 4590 fluorescence intensity (a.u.)
CTCCTCCCATGCGCCGCCACGTAGGATCGCGCGATCAGATCGGAGTCACCTAGTGCAG | 10300 fluorescence intensity (a.u.)
CATTTCATATCAGAAGTGTGATCACTGTAACCCGCGGCGCCGGAGTCACCTAGTGCAG | 64500 fluorescence intensity (a.u.)
CATATATATCTGACTAAAACGGTATATGTTGCACGTAGTGCGGAGTCACCTAGTGCAG | 3360 fluorescence intensity (a.u.)
TAAGCTCCAAAGCCAGCTATAGCATGAGCTCCAAAATATACGGAGTCACCTAGTGCAG | 45700 fluorescence intensity (a.u.)
TACTTTCGTTTGCAAATATGCGGAATGATGGGGCTGTTTCCGGAGTCACCTAGTGCAG | 3700 fluorescence intensity (a.u.)
AGTTCATTATCATCATGTAATGAATCATCATGAATCCAAACGGAGTCACCTAGTGCAG | 3280 fluorescence intensity (a.u.)
CGACTGAAGACTTGGACACGGTCAGTCTTTCTGCCGTGTTCGGAGTCACCTAGTGCAG | 5080 fluorescence intensity (a.u.)
CTCCTCTTCCCTTCCCTTCTCTCTTTTCTTTTCTCTCACACGGAGTCACCTAGTGCAG | 28600 fluorescence intensity (a.u.)
AATTGCCACGTAAGCGCCATGTCAGTGCCACGTCAAATTACGGAGTCACCTAGTGCAG | 33800 fluorescence intensity (a.u.)
AGCATTTCCATCCACCACACGCGTACGTCCCCGTCACGCGCGGAGTCACCTAGTGCAG | 7440 fluorescence intensity (a.u.)
CTGCACTACGCCGCAGACGAACTGACGTGGTCGTATAAAACGGAGTCACCTAGTGCAG | 5790 fluorescence intensity (a.u.)
GTATTGTGTGTATTTATACATCATGAAAGAATAGAATAAACGGAGTCACCTAGTGCAG | 28600 fluorescence intensity (a.u.)
ATTCACAGGCCTTTCTTAATTAAAACGGTAGATGGAGCAACGGAGTCACCTAGTGCAG | 28400 fluorescence intensity (a.u.)
GCGTCACGTTCCTGTCGGCGGCGGCCAACGTGGCCCGCGTCGGAGTCACCTAGTGCAG | 15200 fluorescence intensity (a.u.)
GCAGAGGCGGCGAGGCTCGGCTTCTTCTCGAACGGCGCCGCGGAGTCACCTAGTGCAG | 27600 fluorescence intensity (a.u.)
GGTTTTAGCTGACGTGGCGCCTACGTGACAGTGTTGACCCCGGAGTCACCTAGTGCAG | 32700 fluorescence intensity (a.u.)
TAGCAGGTTTCCTGCCAACTTGGCACACTTGCTTCGTGGTCGGAGTCACCTAGTGCAG | 3620 fluorescence intensity (a.u.)
